Vaccinia Venus = qHTS for Stage-Specific Inhibitors of Vaccinia Orthopoxvirus: Venus Reporter Primary qHTS; AID 720580, 2013; Potency, µM (doses to about 36.5 µM), actives largely listed as inhibitors; Vaccinia virus Venus reporter expression, fluorescence; actives 0.46% (n = 330,000); calls by dose curve; tested in A549 cells; note: nearly all actives have a fitted effect of over 30% in size
Vaccinia mCherry = qHTS for Stage-Specific Inhibitors of Vaccinia Orthopoxvirus: mCherry Reporter Primary qHTS; Vaccinia virus mCherry reporter infection, fluorescence; Potency, µM (top dose mostly 36.5 µM), hits mostly inhibitors; actives 0.63% (n = 310,000); calls by dose curve; tested in A549 cells; note: nearly all actives have a fitted effect of over 35% in size
HCMV inh = qHTS Assay for inhibitors of the human cytomegalovirus (HCMV); HFF cells, HCMV-luciferase reporter, 72 h; hits give low values; activity change, negative = inhibition, % at 57.5 µM; actives 4.5% (n = 410,000); in the data active = activity change below about -60%; inconclusive = no clear call, values can overlap the other calls; inactive = above about -39%
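After 16 h attachment at 37C, HFF cells received test compound and HCMV-luciferase (1 PFU/cell); reporter luminescence read 72 h later, data normalized against buffer-only and known inhibitor Salinomycin.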
FBPA Giardia inh = qHTS Assay for Inhibitors of Fructose-1,6-bisphosphate Aldolase from Giardia Lamblia; Potency, µM (top dose mostly 59.6 µM), most hits filed as inhibitors; A8B2U2; AID 2451, 2010; actives 0.71% (n = 290,000); purified Giardia FBPA; note: nearly all actives have a fitted effect of over 55% in size
Target sequence (A8B2U2 whole entry, looked up): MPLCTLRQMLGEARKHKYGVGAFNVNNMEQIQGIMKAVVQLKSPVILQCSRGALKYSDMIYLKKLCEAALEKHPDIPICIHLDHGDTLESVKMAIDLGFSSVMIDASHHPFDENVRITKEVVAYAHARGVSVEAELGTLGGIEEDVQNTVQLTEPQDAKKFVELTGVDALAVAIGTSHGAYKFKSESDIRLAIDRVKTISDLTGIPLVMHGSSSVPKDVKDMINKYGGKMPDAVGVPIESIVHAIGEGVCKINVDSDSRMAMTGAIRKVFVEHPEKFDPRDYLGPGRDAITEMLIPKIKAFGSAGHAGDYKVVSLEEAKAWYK
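Giardia FBPA (40 nM reagent) was preincubated 10 min at RT with compound (up to 57.5 uM final), then substrate plus GAPDH/TPI/NAD/arsenate coupling system with diaphorase/resazurin was added; resorufin fluorescence (525/598 nm) was read after 20 min.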
FMDV antiviral = High Throughput Screening for Foot and Mouth Disease Virus Antivirals; actives 1.2% (n = 410,000); FMDV antiviral cell-based qHTS; Potency, µM (top dose mostly 57.9 µM), most hits filed as inhibitors; AID 1159524, 2015; calls by dose curve; tested in HEK293T cells; note: read-out not given here; nearly all actives have a fitted effect of over 45% in size
HCV inhibitor = qHTS Assay for Inhibitors of Hepatitis C Virus (HCV); Potency, µM (series often up to 41.8 µM), usual class: inhibitors; Huh7.5.1 HCVcc-Cre infection, luciferase reporter, 44 h; actives 3.4% (n = 340,000); AID 651820, 2012
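Whole-lifecycle infectious HCVcc-Cre system; cells 1,000/well, compound then virus (~0.5 moi) added 4 h after plating, 44 h culture. Luciferase read 15 sec following 15 min substrate incubation, room temp.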
Numbers stand for hits; [ ] = dose if it differs, or a comment. An excerpt weighted towards active compounds, which were near 7.5% of everything screened. Unless noted, calls come from the whole dose curve; as a rule, active = well fitted curve in the direction sought with a large enough effect; inconclusive = small, poorly fitted or top-dose-only effect, or another doubt; inactive = no such curve, though single readings can be large; an effect the other way counts as inactive or inconclusive.

What do the screens show for `Cc1ccc(NC(=O)N(Cc2ccco2)C(C)c2ccco2)cc1C` (stereo not drawn)?
Vaccinia Venus: inactive; Vaccinia mCherry: inactive; HCMV inh: inactive; FBPA Giardia inh: inactive; FMDV antiviral: inactive; HCV inhibitor: inactive

How did N#Cc1cc2c(nc1SCC(=O)Nc1ccc(C(F)(F)F)cc1)C1CCN2CC1 do in these assays?
Vaccinia Venus: inactive[7.34 µM]; Vaccinia mCherry: inactive[7.34 µM]; HCMV inh: -75.4; FMDV antiviral: inconclusive

How did CN(C(=O)CCn1c(=S)oc2ccccc21)c1ccc(F)cc1 do in these assays?
Vaccinia Venus: inactive; Vaccinia mCherry: inactive; HCMV inh: -88.7; FBPA Giardia inh: inactive; FMDV antiviral: inactive; HCV inhibitor: inactive

Results for CC(Sc1nc(C(C)(C)C)cc(-c2ccccc2)c1C#N)C(=O)Nc1ccccc1 (stereo not drawn) ?
Vaccinia Venus: inactive; Vaccinia mCherry: inactive; HCMV inh: -64; FBPA Giardia inh: inactive; FMDV antiviral: inactive; HCV inhibitor: inactive

Results for O=C(NCCCN1CCC(Cc2ccccc2)CC1)C1CC(=O)N(C2CCCCCC2)C1 (stereo not drawn) ?
Vaccinia Venus: inactive; Vaccinia mCherry: inactive; HCMV inh: inactive; FBPA Giardia inh: inactive; FMDV antiviral: inactive; HCV inhibitor: 4µM

What do the screens show for `OC1c2c(F)cccc2N=C2CCCCN21` (stereo not drawn)?
Vaccinia Venus: inactive; Vaccinia mCherry: inactive; HCMV inh: inactive; FMDV antiviral: inactive

What do the screens show for `Cc1ccc(S(=O)(=O)Nc2ccc(NC(=O)c3c(F)c(F)c(F)c(F)c3F)cc2)cc1`?
Vaccinia Venus: inconclusive; Vaccinia mCherry: inconclusive; HCMV inh: inactive; FBPA Giardia inh: inactive; FMDV antiviral: inactive; HCV inhibitor: 13µM

How did Oc1cc2cc(-c3csc(-c4ccc(F)cc4)n3)cc3c2n1CCC3 do in these assays?
Vaccinia Venus: inactive; Vaccinia mCherry: inactive

Results for CSc1ccc(NC(=O)NCCCN2CCC(Cc3ccccc3)CC2)cc1 ?
HCMV inh: -63; FBPA Giardia inh: inactive; FMDV antiviral: inactive; HCV inhibitor: 10µM

What do the screens show for `COC(=O)c1ccccc1S(=O)(=O)N1CCc2nc(-c3ccccc3)c3c(c2C1)CO[C@@H](C)C3`?
FBPA Giardia inh: inactive[12.9 µM]

Results for COCc1cc(C)nc(SCC[N+](C)(C)CC(=O)Nc2ccccc2)c1C#N ?
Vaccinia Venus: inactive; Vaccinia mCherry: inactive; HCMV inh: inactive; FBPA Giardia inh: inactive; FMDV antiviral: inactive; HCV inhibitor: inactive

What do the screens show for `CCOc1cc2nc(-c3ccc(OC)c(OC)c3)nc(N3CCOCC3)c2cc1OC`?
Vaccinia Venus: inconclusive; Vaccinia mCherry: 11µM; HCMV inh: inactive; FBPA Giardia inh: inactive; FMDV antiviral: inconclusive; HCV inhibitor: inconclusive

Results for Cc1cn(CC(=O)NCc2ccccc2)c(=O)[nH]c1=O ?
Vaccinia Venus: inactive; Vaccinia mCherry: inactive; HCMV inh: inactive; FMDV antiviral: inactive; HCV inhibitor: inactive

What do the screens show for `CCCNC(=O)c1ccccc1NS(=O)(=O)c1ccc(OC)c(OC)c1`?
HCMV inh: inactive; FBPA Giardia inh: inactive; FMDV antiviral: inactive; HCV inhibitor: inactive

How did CC(=O)c1cccc(NS(=O)(=O)c2cc3c(cc2C)n(C)c(=O)c(=O)n3C)c1 do in these assays?
Vaccinia Venus: inactive; Vaccinia mCherry: inactive; HCMV inh: inactive; FMDV antiviral: inactive

How did CC(C)CCn1c(-c2nonc2N)nc2ccccc21 do in these assays?
Vaccinia Venus: inactive; Vaccinia mCherry: inconclusive; HCMV inh: inconclusive; FBPA Giardia inh: inactive; FMDV antiviral: inactive; HCV inhibitor: 11.2µM

Results for Cc1ccccc1NC(=O)CN1CCCC1 ?
Vaccinia Venus: inactive; Vaccinia mCherry: inactive; HCMV inh: inactive; FMDV antiviral: inactive

How did Cc1c(Cl)ccc2c1NC(=O)[C@]21N[C@@H](Cc2ccccc2)[C@H]2C(=O)N(c3ccc(F)cc3)C(=O)[C@H]21 do in these assays?
Vaccinia Venus: inconclusive; Vaccinia mCherry: inconclusive; HCMV inh: inactive; FBPA Giardia inh: inactive; FMDV antiviral: inconclusive; HCV inhibitor: inconclusive

How did Cc1c(NC(=O)c2cc(-c3ccccc3)nc3ccccc23)c(=O)n(-c2ccccc2)n1C do in these assays?
Vaccinia Venus: inactive; Vaccinia mCherry: inactive; HCMV inh: inactive; FMDV antiviral: inactive; HCV inhibitor: inactive

How did N=c1c2ccccc2nnn1-c1cccc(C(F)(F)F)c1 do in these assays?
Vaccinia Venus: inactive; Vaccinia mCherry: inactive; HCMV inh: -61; FBPA Giardia inh: inactive; FMDV antiviral: inactive; HCV inhibitor: inactive

Results for Cc1ccc(SCc2nc(-c3ccc(C(=O)NCc4ccccc4Cl)cc3)oc2C)cc1 ?
Vaccinia Venus: inactive; Vaccinia mCherry: inactive; HCMV inh: inactive; FMDV antiviral: inactive

What do the screens show for `C[C@@H](C(=O)N=c1sc2ccccc2n1C)N1C(=O)C2CC=CCC2C1=O` (stereo partly drawn)?
Vaccinia Venus: inactive; Vaccinia mCherry: inactive; HCMV inh: inactive; FMDV antiviral: inconclusive; HCV inhibitor: inactive

Results for CN1C(=O)[C@H]2[C@@H](c3ccc(C(F)(F)F)cc3)N[C@]3(CCCN(CC4CCCCC4)C3=O)[C@H]2C1=O ?
Vaccinia Venus: inactive; Vaccinia mCherry: inactive; HCMV inh: inactive; FMDV antiviral: inactive

What do the screens show for `C/C(=N\Nc1ccc(F)cc1F)c1ccc(Br)s1`?
Vaccinia Venus: inactive; Vaccinia mCherry: inactive; HCMV inh: -70; FBPA Giardia inh: inactive; FMDV antiviral: inactive; HCV inhibitor: inconclusive

Results for CCCCn1c(=O)c(-[n+]2ccccc2)c([O-])c2ccccc21 ?
Vaccinia Venus: inactive; HCMV inh: -62; FBPA Giardia inh: inconclusive; FMDV antiviral: inactive; HCV inhibitor: inactive

What do the screens show for `Cc1nnc(SCC(=O)NC2CCCC2)n1C(C)C`?
Vaccinia Venus: inactive; Vaccinia mCherry: inactive; HCMV inh: inactive; FMDV antiviral: inactive; HCV inhibitor: inactive

How did Cc1ccc(S(=O)(=O)N(C)C)cc1NC(=S)N1CCN(Cc2ccc3c(c2)OCO3)CC1 do in these assays?
Vaccinia Venus: inconclusive; Vaccinia mCherry: inconclusive; HCMV inh: inconclusive; FBPA Giardia inh: inactive; FMDV antiviral: inconclusive; HCV inhibitor: 12.6µM

How did COc1cc(C(=O)N(C)CCOc2ccccc2)ccc1OCC(=O)Nc1cccc(C(F)(F)F)c1 do in these assays?
Vaccinia Venus: inconclusive; Vaccinia mCherry: inconclusive; HCMV inh: -69; FMDV antiviral: inconclusive; HCV inhibitor: 2.8µM

What do the screens show for `Cc1c(C(=O)N2CCCCC2)nnn1-c1nonc1N`?
Vaccinia Venus: inactive; Vaccinia mCherry: inactive; HCMV inh: -62; FBPA Giardia inh: inactive; FMDV antiviral: inactive; HCV inhibitor: inactive

Results for COc1ccc(NC(=O)c2cccc(Cn3cc(Br)c([N+](=O)[O-])n3)c2)c(C)c1 ?
Vaccinia Venus: inconclusive; Vaccinia mCherry: inactive; HCMV inh: inactive; FBPA Giardia inh: inactive; FMDV antiviral: inactive; HCV inhibitor: 10µM

Results for O=C(CCl)Nc1ccc(N=Nc2ccccc2)cc1 ?
HCMV inh: inactive; FBPA Giardia inh: inactive; FMDV antiviral: inactive; HCV inhibitor: inactive

How did CC(C)c1ccccc1-n1c(SCC(=O)N2CCc3ccccc3C2)nc2ccccc2c1=O do in these assays?
HCMV inh: -95; FBPA Giardia inh: inactive; FMDV antiviral: inconclusive; HCV inhibitor: 10µM

High-throughput results (PubChem BioAssay)
